The source of these data is PubChem BioAssay (EPA / NIEHS).

“And” between values parts separate entries of the source, which are not always exact repeats. Equal entries are not always repeated. The source holds several records for some structures; these can differ, active in one and inactive in another. The source made the active and inactive calls. Rule for the calls: active = hit-call score of the fitted dose curve at least 0.9, where 1 is the maximum; inactive = score below 0.9.

Read-out in this experiment: Monocyte Chemoattractant Protein-1 (MCP1), CCL2 (gene 6347)
Put plainly: BSK_3C_MCP1: BioMAP Diversity Plus: 3C Assay for Monocyte Chemoattractant Protein-1 (MCP1) Biomarker Activity (AID 2283017). The following applies: primary human endothelial cells (HUVEC); actives raise or lower the signal. On the procedure:
BSK_3C is a cell-based, multiplexed-readout assay that uses umbilical vein endothelium, a human vascular primary cell, with measurements taken at 24 hours after chemical dosing in a 96-well plate.BSK_3C_MCP1 is an assay component measured in the BSK_3C assay. It measures MCP-1 antibody related to regulation of gene expression using ELISA technology.Data from the assay component BSK_3C_MCP1 was analyzed into 1 assay endpoint. This assay endpoint, BSK_3C_MCP1, was analyzed with bidirectional fitting relative to DMSO as the negative control and baseline of activity. Using a type of binding reporter, gain or loss-of-signal activity can be used to understand changes in the signaling as they relate to the gene CCL2. Furthermore, this assay endpoint can be referred to as a primary readout, because this assay has produced multiple assay endpoints where this one serves a signaling function. To generalize the intended target to other relatable targets, this assay endpoint is annotated to the cytokine intended target family, where the subfamily is chemotactic factor.
The levels of cell surface (or secreted, indicated by the prefix "s") biomarker endpoints were measured by ELISA. Overt cytotoxicity to cells in confluent adherent cultures (all systems other than the BT system) was assessed by measuring total protein levels using sulforhodamine B (SRB) staining in parallel cultures at the time of biomarker measurements, indicated as SRB endpoints. For proliferation assays for adherent cell types, individual cell types are cultured at sub-confluence and relative cell numbers quantified by SRB staining at time points optimized for each system (48 h: 3C and CASM3C systems; 72 h: BT and HDF3CGF systems; 96 h: SAg system). SRB was performed by staining cells with 0.1% SRB after fixation with 10% TCA and reading wells at 560 nm.Viability and proliferation of PBMC (T cells) was quantified by Alamar Blue reduction for the SAg and BT systems. For PBMC viability (referred to as PBMC Cytotoxicity within the assay endpoint names), cells were plated (75,000/well in a 96-well plate) and then chemical samples added for 1 h before addition of activators, SEB and TSST-1 (20 ng/mL final concentration each). Cells were incubated for 90 h. Then, Alamar Blue (20 uL/well) (Invitrogen, Cat DAL1100) was added for 6 h, and the plates were read with a fluorescence microplate reader at 546/580 nm (excitation/emission). For PBMC proliferation, cells were plated and activated as above but incubated for only 16 h prior to addition of Alamar Blue. Plates were read after 6 h.
Take `Cc1cc2c3c(c1)C(c1ccccc1)=N[C@@H](NC(=O)c1ccncc1)C(=O)N3CC2`: the result was inactive.
Turning to `CO/C=C(/C(=O)OC)c1ccccc1COc1cccc(C(F)(F)F)n1`, the AC50 was 7.3 µM (active).
As for `O=NN(c1ccccc1)c1ccccc1`, the outcome was inactive.
Regarding `O=C(NC(=O)c1cc(F)c(F)cc1Cl)Nc1cc(F)ccc1N1CCC(C(=O)O)CC1`, the outcome was inactive.
On the same count and under the same terms, in the case of `COc1ccc(O)c(C(C)(C)C)c1` it was “inactive”; in that of `CCSC(=O)N(CC)C1CCCCC1`, “inactive”.
Same read-out and setting: with `C=CC(N)=O` the entry was “inactive”.
On to `O=C(O)C(F)(F)C(F)(F)C(F)(F)C(F)(F)C(F)(F)C(F)(F)C(F)(F)C(F)(F)F`, for which the outcome was inactive and the concentration at half-maximal activity (AC50) is 54.7 µM (active).
In the case of `ClC1=C(Cl)[C@]2(Cl)[C@@H]3[C@H]4C[C@H]([C@@H]5O[C@H]45)[C@@H]3[C@@]1(Cl)C2(Cl)Cl`, the outcome was inactive.
On the same count and under the same terms, with `Cc1ccccc1[N+](=O)[O-]` the entry was “inactive”; with `O=C(NC(=O)c1c(F)cccc1F)Nc1cc(Cl)c(OC(F)(F)C(F)F)c(Cl)c1`, “inactive”.
`Oc1c(Cl)c(Cl)c(Cl)c(Cl)c1Cl`: the AC50 was 13.7 µM (active).
For the molecule `ClC1=C(Cl)[C@]2(Cl)[C@@H]3[C@@H](Cl)[C@H]4O[C@H]4[C@@H]3C1(Cl)C2(Cl)Cl`, the result was inactive.
On the same count and under the same terms, with `CCC(C)(CC)c1cc(NC(=O)c2c(OC)cccc2OC)on1` the entry was “inactive”; with `Cc1cccc(C)c1N`, “inactive”; with `O=C(N[C@H]1CN2CCC1CC2)c1cc2ccoc2cn1`, “inactive”.
Still for that read-out and setting: with `C[C@]12CCC(=O)C=C1CC[C@@H]1[C@@H]2CC[C@@]2(C)[C@H]1CC[C@]2(C)O` the entry was “inactive”.
Take `CC1=C2C[C@H]3[C@@H](CC=C4C[C@@H](O)CC[C@@]43C)[C@@H]2CC[C@]12O[C@@H]1C[C@H](C)CN[C@H]1[C@H]2C`: the concentration at half-maximal activity (AC50) was 2.82 µM (active).
Still for that read-out and setting: with `CCOC(=O)C(O)(c1ccc(Cl)cc1)c1ccc(Cl)cc1` the figure was 31 µM (active); with `CCCCCCCCCC[N+](C)(C)CCCCCCCCCC`, 3.59 µM (active); with `NS(=O)(=O)C(F)(F)C(F)(F)C(F)(F)C(F)(F)C(F)(F)C(F)(F)C(F)(F)C(F)(F)F`, 34.4 µM (active) and 47.7 µM (active) and 48.9 µM (active).
Take `Cc1cccc([N+](=O)[O-])c1`: the result was inactive.
On to `c1ccc(-c2ccccc2)cc1`, for which the outcome was inactive.
Take `CC(C)(c1ccccc1)c1ccc(O)cc1`: the concentration at half-maximal activity (AC50) was 39.3 µM (active).
In the case of `Cc1cc(-c2ccc(N)c(C)c2)ccc1N`, the result was inactive.
The same measure, in the same setting: with `Cc1ccccc1CO[C@@H]1C[C@@]2(C(C)C)CC[C@]1(C)O2` the entry was “inactive”.
For the molecule `Clc1ccc(C(c2ccccc2Cl)C(Cl)(Cl)Cl)cc1` (stereo not given), the concentration at half-maximal activity (AC50) is 11.4 µM (active).
As to `Oc1ccc(Cl)cc1Cl`, the outcome was inactive.
Still for that read-out and setting: in the case of `CCOCCOC(C)=O` it was “inactive”; in that of `C=CC(=O)NCNC(=O)C=C`, “inactive”.
On the same count and under the same terms, with `Nn1cnnc1` the entry was “inactive”; with `ClC1=C(Cl)[C@]2(Cl)[C@@H]3[C@@H]4C[C@@H]([C@H]5O[C@@H]45)[C@@H]3[C@@]1(Cl)C2(Cl)Cl`, “inactive”.
In the case of `CCC(C)(c1ccc(O)cc1)c1ccc(O)cc1`, the AC50 is 20 µM (active).
The same measure, in the same setting: with `CCCCCCOC(=O)c1ccccc1C(=O)OCCCCCC` the figure was 29.1 µM (active).
In the case of `N#Cc1ccc(N(CC(N)=O)CC(F)(F)F)cc1C(F)(F)F`, the outcome was inactive.
As to `Cc1ccc(O)c(C)c1`, the result was inactive.
Still for that read-out and setting: in the case of `Cc1ccccc1O` it was “inactive”.
`CCC(=O)O[C@H]1CC[C@H]2[C@@H]3CCC4=CC(=O)CC[C@]4(C)[C@H]3CC[C@]12C`: the AC50 is 29 µM (active).
Consider `C[C@]12CCC(=O)C=C1CC[C@@H]1[C@@H]2CC[C@]2(C)C(=O)CC[C@@H]12`, for which the outcome was inactive.

In general, AC50 refers to the midpoint of the concentration-response curve, whichever way the signal moves.
